Source: the supplement of paper PMC9694430

How the values were obtained:
Test in all cases: thermal shift delta Tm vs DMSO control; higher = stronger stabilization (binding)
Settings in all cases: 12.5 µM; protein concentration 2 µM
[1] = tested on: LOC_OS01G57100-cb003
Outline: (§1)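 Heating from 25°C to 95°C at 0.05°C/s, fluorescence was recorded for 19.5 μl wells of 2 μM E. coli-expressed, purified rice kinase domain in 100 mM potassium phosphate pH 7.5, 150 mM NaCl, 10% glycerol and 5 × SYPRO Orange with compound in DMSO. Boltzmann fits gave melting temperatures for this differential scanning fluorimetry assay. The shift reported is the mean of three replicates against the DMSO-only protein.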

[2] = tested on: LOC_OS01G60330-cb001
Outline: as §1

[3] = tested on: LOC_OS01G60700-cb002
Outline: as §1

[4] = tested on: LOC_OS01G63280-cb003
Outline: as §1

[5] = tested on: LOC_OS01G67340-cb003
Outline: as §1

[6] = tested on: LOC_OS01G70970-cb002
Outline: as §1

[7] = tested on: LOC_OS02G07810-cb001
Outline: as §1

[8] = tested on: LOC_OS02G08530-cb003
Outline: as §1

[9] = tested on: LOC_OS02G14120-cb001
Outline: as §1

[10] = tested on: LOC_OS02G17970-cb001
Outline: as §1

[11] = tested on: LOC_OS02G45750-cb003
Outline: as §1

[12] = tested on: LOC_OS02G54510-cb004
Outline: as §1

[13] = tested on: LOC_OS03G04050-cb001
Outline: as §1

[14] = tested on: LOC_OS03G12390-cb001
Outline: as §1

[15] = tested on: LOC_OS03G27990-cb004
Outline: as §1

[16] = tested on: LOC_OS03G50450-cb001
Outline: as §1

[17] = tested on: LOC_OS03G50810-cb003
Outline: as §1

[18] = tested on: LOC_OS04G35114-cb001
Outline: as §1

[19] = tested on: T1, LOC_OS04G38480-cb003
T1 sequence (whole entry): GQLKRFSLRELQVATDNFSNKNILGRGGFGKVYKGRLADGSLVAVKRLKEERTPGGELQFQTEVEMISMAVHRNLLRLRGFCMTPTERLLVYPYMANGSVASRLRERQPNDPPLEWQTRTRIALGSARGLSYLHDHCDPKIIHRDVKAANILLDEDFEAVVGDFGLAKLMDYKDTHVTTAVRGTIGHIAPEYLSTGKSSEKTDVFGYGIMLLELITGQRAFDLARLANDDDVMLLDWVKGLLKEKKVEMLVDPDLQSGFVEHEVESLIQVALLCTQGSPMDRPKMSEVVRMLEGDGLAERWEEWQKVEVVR
Outline: as §1

[20] = tested on: T2, LOC_OS04G41100-cb001
T2 sequence (whole entry): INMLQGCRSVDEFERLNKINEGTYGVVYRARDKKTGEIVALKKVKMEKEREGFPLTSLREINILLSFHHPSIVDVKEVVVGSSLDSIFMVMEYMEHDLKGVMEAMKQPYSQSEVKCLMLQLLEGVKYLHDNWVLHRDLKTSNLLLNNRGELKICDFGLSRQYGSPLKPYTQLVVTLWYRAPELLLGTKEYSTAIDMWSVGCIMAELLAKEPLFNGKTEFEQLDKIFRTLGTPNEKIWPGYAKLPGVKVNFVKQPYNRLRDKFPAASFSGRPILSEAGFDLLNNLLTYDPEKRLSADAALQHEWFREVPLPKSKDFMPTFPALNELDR
Outline: as §1
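Note: purified Escherichia coli-expressed rice kinase domain construct.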

| SMILES | thermal shift delta Tm [1] [°C] | thermal shift delta Tm [2] [°C] | thermal shift delta Tm [3] [°C] | thermal shift delta Tm [4] [°C] | thermal shift delta Tm [5] [°C] | thermal shift delta Tm [6] [°C] | thermal shift delta Tm [7] [°C] | thermal shift delta Tm [8] [°C] | thermal shift delta Tm [9] [°C] | thermal shift delta Tm [10] [°C] | thermal shift delta Tm [11] [°C] | thermal shift delta Tm [12] [°C] | thermal shift delta Tm [13] [°C] | thermal shift delta Tm [14] [°C] | thermal shift delta Tm [15] [°C] | thermal shift delta Tm [16] [°C] | thermal shift delta Tm [17] [°C] | thermal shift delta Tm [18] [°C] | thermal shift delta Tm [19] [°C] | thermal shift delta Tm [20] [°C] |
| --- | --- | --- | --- | --- | --- | --- | --- | --- | --- | --- | --- | --- | --- | --- | --- | --- | --- | --- | --- | --- |
| CNC(=O)c1ccccc1Nc1cc(Nc2ccc(N3CCOCC3)cc2OC)ncc1C(F)(F)F | 2.14 | 0.41 | 1.89 | 0.52 | 3.13 | 10.3 | 0.91 | 3.96 | 9.46 | 2.18 | 5.48 | 0.23 | 0.62 | 7.78 | 3.73 | 0.25 | 1.97 | 6.3 | 3.08 | 0.19 |
| COC(=O)c1ccc2c(c1)NC(=O)/C2=C(\Nc1ccc(N(C)C(=O)CN2CCN(C)CC2)cc1)c1ccccc1 [Nintedanib (BIBF 1120)] | 0.08 | 1.75 | 0.96 | -0.1 | 0.48 | 2.57 | 0.27 | 3.05 | 0.3 | -0.36 | 2.59 | 0.74 | 0.2 | 2.83 | 1.25 | 0.03 | 2.2 | 6.69 | 0.23 | 0.7 |
| COc1ccc2c(c1)[C@]1(C[C@H]1c1ccc3c(/C=C/c4ccc(CN5C[C@@H](C)O[C@@H](C)C5)cc4)n[nH]c3c1)C(=O)N2 | 2.82 | -0.26 | 0.64 | 1.2 | 2.12 | 2.01 | -0.49 | 1.45 | 7.54 | 0.31 | 9.37 | -0.19 | 0.73 | 0.7 | 0.36 | 0.66 | 4.68 | 4.47 | 4.28 | 0.19 |
| COCCOc1cnc2ccn([C@H](C)c3nnc4c(F)cc(-c5cnn(C)c5)cn34)c(=O)c2c1 | 0.7 | -0.01 | 0.32 | 0.22 | 0.31 | 0.36 | 0.15 | 0.71 | 1.22 | 0.15 | 1.08 | -0.12 | 0.22 | -0.12 | 0.2 | 0.05 | -0.09 | 0.69 | 0.41 | 0.65 |
